In PubChem BioAssay (NCATS):
Records with an inconclusive call do not appear. A number with no mark means an inactive call. Activity calls are given as the source filed them. The call rests on the fitted dose curve; in most records, active means well fitted cell-killing curve with a large enough effect; inconclusive means small, poorly fitted or top-dose-only effect, or effect the other way; inactive means flat fitted curve, though single readings scatter.

Test system: Es-2
Test: Primary qHTS to identify gynecologic anti-cancer compounds using libraries of approved drugs and bioactive compounds (AID 1345084); further: nearly all actives have a fitted effect of over 55% in size
Conditions: Gynecologic cancer cell panel viability, ATPlite luminescence, 48 h; series mostly up to 57.5 µM; activity change, negative = cytotoxicity: at the top concentration
Outline: (§1)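 ATP-based viability (ATPlite), 1,000 cells/well, 16 h pre-incubation, 48 h compound at 37 C, 5% CO2, 15 min RT before read.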
On the % scale 0 is the no-effect control and ±100 the full control effect; potency means the concentration at half of the fitted maximal effect.

Row | SMILES | activity change, negative = cytotoxicity
1 | CN1C(=O)CN=C(c2ccccc2Cl)c2cc(Cl)ccc21 | -3.56%

Test system: HeLa
Test: as above
Conditions: Gynecologic cancer cell panel viability, ATPlite luminescence, 48 h; series mostly up to 57.5 µM; activity change, negative = cytotoxicity: at the top concentration
Outline: as §1

Row | SMILES | activity change, negative = cytotoxicity | Potency
2 | C/C=C(/C)C1C=CC2CC(C)CC(C)C2C1/C(O)=C1\C(=O)NC(CC(C)(O)C(=O)O)C1=O (stereo not drawn) | -3.98% [at 25.3 µM] | 
3 | CS[C@]1(CO)C(=O)N2[C@H]3C(=CC=C[C@@H]3O)C[C@@]2(SC)C(=O)N1C | -5.65% [at 38.5 µM] | 
4 | COc1ccc2c3c4n(c2c1)[C@@H](C=C(C)C)OOC(C)(C)C[C@@H]4N1C(=O)[C@@H]2CCCN2C(=O)[C@]1(O)[C@H]3OCC=C(C)C | 5.65% [at 25.3 µM] | 
5 | CC1=CC2/C=C(\C)CCCC(O)/C=C/C(=O)OC23C(=O)NC(CC(C)C)C3C1C (stereo not drawn) | -4.95% [at 38.5 µM] | 
6 | C=CC(C)(C)c1[nH]c2c(CC=C(C)C)cc(CC=C(C)C)cc2c1C[C@@H]1NC(=O)[C@H](C)NC1=O | 3.65% | 
7 | COc1cc(O)c2c(c1)/C=C/C[C@@H](O)[C@@H](O)C(=O)CCC[C@H](C)OC2=O | 2.29% [at 38.5 µM] | 
8 | CC(=O)O[C@H]1CC[C@H]2[C@@H]3CC[C@H]4CC(=O)C=C(C)[C@]4(C)[C@H]3CC[C@]12C | 7.42% | 
9 | COc1cc(N2CCN(C)CC2)ccc1N | -1.75% | 
10 | COCC(C(=O)OC1CC2CCC(C1)N2C)c1ccccc1 (stereo not drawn) | 9.92% | 
11 | N#CC(O[C@@H]1O[C@H](CO)[C@@H](O)[C@H](O)[C@H]1O)c1ccccc1 (stereo partly drawn) | 9.26% | 
12 | NC(=O)c1ncn2c1CN=C(c1ccccc1Br)c1cc(F)ccc1-2 | 1.37% | 
13 | Cc1c(N2C(=O)[C@@H]3[C@H](O)CCN3C2=O)ccc(C#N)c1Cl | -2.46% | 
14 | CC(=O)N1N=C(c2ccc(N)cc2)c2cc3c(cc2C[C@H]1C)OCO3 | 0.385% | 
15 | COC(=O)[C@]12CCCC(C)(C)C1CCc1cc(C(C)C)c(O)c(O)c12 (stereo partly drawn) | -1.37% [at 38.5 µM] | 
16 | COc1ccc(CN(C(=O)[C@@H](N)Cc2c(C)cc(C(N)=O)cc2C)[C@@H](C)c2ncc(-c3ccccc3)[nH]2)cc1C(=O)O | 7.71% | 
17 | C=CC/C=C\C/C=C\CCCCCCCc1cc(O)cc(O)c1 | -16.7% [at 38.5 µM] | 
18 | CN1C2CCC1CC(OC(=O)N1Cc3ccccc3NC1=O)C2 (stereo not drawn) | 23% | 
19 | COC(=O)CC1CC2(C(=O)c3c(O)cccc3C2(O)C(=O)OC)C(C)O1 (stereo not drawn) | -3.82% [at 38.5 µM] | 
20 | c1cncc(OC[C@@H]2CCN2)c1 | 11.7% | 

Row | SMILES | activity change, negative = cytotoxicity | Potency
21 | Cc1c(Cl)c(OCC(=O)N2CCN(C)CC2)nc2sc(C(=O)NC3CC3)c(N)c12 | 0.14% | 
22 | CN1CCc2cc3c(cc2C1C1OC(=O)c2c1ccc1c2OCO1)OCO3 (stereo not drawn) | -2.7% [at 38.5 µM] | 
23 | C#CCO[C@H]1CN2CCC1CC2 | 4.83% | 
24 | CC1CCCC(O)CC(=O)Cc2cc(O)cc(O)c2C(=O)O1 (stereo not drawn) | -25.4% [at 38.5 µM] | 
25 | COc1ccsc1CNCC[C@@]1(c2ccccn2)CCOC2(CCCC2)C1 | -0.776% | 
26 | C1=C(c2cnc[nH]2)c2ccsc2CC1 | -7.28% | 
27 | CC1=CC2(O)/C=C/C(C)(O)C(O)C(O)/C=C/C(=O)OC23C(=O)NC(CC(C)C)C3C1C (stereo not drawn) | 2.15% [at 25.3 µM] | 
28 | C/C=C1/CN2CC[C@]34C(=Nc5ccc(OC)cc53)C2C[C@@H]1C4(CO)C(=O)OC (stereo partly drawn) | 11% [at 38.5 µM] | 
29 | Cc1cccc(NC(=O)N[C@H]2CN(C)c3ccccc3C(c3ccccc3)=N2)c1 | 0.818% | 
30 | Oc1ccc2c3c1O[C@H]1c4[nH]c5c(N=C=S)cccc5c4C[C@@]4(O)[C@@H](C2)N(CC2CC2)CC[C@]314 | 16.8% | 
31 | CO[C@@H]1[C@H](O)[C@@H](O[C@@H]2C[C@H]3CC[C@@H]4C(CC[C@]5(C)[C@@H](C6=CC(=O)OC6)CC[C@]45O)[C@@]3(C)[C@H](O)C2)O[C@H](C)[C@@H]1O (stereo partly drawn) |  | 199 nM (active)
32 | C[C@@H]1CCC/C=C/[C@H]2C[C@@H](O)C[C@@H]2[C@@H](O)/C=C/C(=O)O1 |  | 501 nM (active)
33 | C[C@]12CCC(=O)C=C1CC[C@@H]1[C@@H]2[C@@H](O)C[C@]2(C)C(=O)CC[C@@H]12 | 4.07% | 
34 | CCC(C)(O)C1(C(=O)O)COC(=O)C1 (stereo not drawn) | 10.1% | 
35 | COC(=O)C1=COC(C)C2CN3CCC4(C(=O)Nc5ccccc54)C3CC12 (stereo not drawn) | -8.92% [at 38.5 µM] | 
36 | CC1(C)C(=O)N(c2ccc(C#N)c(C(F)(F)F)c2)C(=O)N1CCCCO | -2.97% | 
37 | O=C1N[C@@H](Cc2ccccc2)CN2CCCC[C@@H]12 | -2.45% | 
38 | CN1C(=O)CN=C(c2ccccc2Cl)c2cc(Cl)ccc21 | 0.157% | 
